The results in this text go back to PubChem BioAssay (NCATS).

The structures appear in SMILES notation. Results filed as inconclusive are left out. A number with no mark means an inactive call. The source made the active and inactive calls. Calls follow the shape of the dose curve; as a rule, active = well fitted inhibition curve with a large enough effect; inconclusive = small, poorly fitted or top-dose-only effect; inactive = flat fitted curve, though single readings scatter.
% is scaled to controls: 0 for no effect and ±100 for the full control effect; potency is read from the fitted curve at half-maximal effect.

This assay deals with astro (control astrocytes). Description: Drug repurposing screens with cells derived from glioblastoma tumor samples (AID 1345199). Also: nearly all actives have a fitted effect of over 40% in size. To be noted: viability, ATP luminescence, 48 h; series mostly up to 45.9 µM; activity, negative = cell killing: at the top concentration. How it is done: CD133+ cells were isolated from GBM patient biopsies and cultured as neurospheres. Neurospheres from four patients were used to screen the NCATS pharmaceutical collection (NPC) library of approved drugs and bioactive compounds. […] The neurospheres were incubated with drugs for 48 hours in 1536-well format, then assayed with an ATP content cell viability assay. […] These hits were cherry picked to confirm activity in the four original GBM lines screened plus three other slower growing GMB lines (unable to yield enough cells for a full primary screen). Variable activities of the confirmed primary hits in the different GBM patient lines were observed. The patient line 206 responded to the greatest number of compounds and line 923 responded to the least amount of active compounds.
Regarding `Nc1nc(N)nc(NC2CC2)n1`, the “activity, negative = cell killing” value is -17.1%.
As to `CC(C)NC(C)C`, the “activity, negative = cell killing” value was 7.29%.
The same measure, in the same setting: to `COc1c2c(cc3c1OCO3)CCN(C)C2` belongs -13.1% [at 21.2 µM]; to `CCN(CCO)CCn1c(Cc2ccccc2)nc2c1c(=O)n(C)c(=O)n2C`, -5.74%; to `COc1cccc([C@@]2(O)CCCC[C@@H]2CN(C)C)c1`, -18%.
On the same count and under the same terms, to `Nc1ccc([As](=O)(O)O)cc1` belongs -9.2%.
The same measure, in the same setting: the result for `CN(C)CCc1c[nH]c2cccc(OP(=O)(O)O)c12` reads -0.323% [at 91.6 µM].
`CCC1(CC)C(=O)C=CNC1=O`: the “activity, negative = cell killing” value is -6.92%.
Still for that read-out and setting: the result for `CCC1(c2ccc(N)cc2)CCC(=O)NC1=O` (stereo not given) reads -14.7%; that for `CN1CCC(O)(c2ccc(F)cc2)C(C(=O)c2ccc(F)cc2)C1` (stereo not given), -26.4%.
The same measure, in the same setting: to `C[C@]12CCC(=O)C=C1CC[C@@H]1[C@H]3CC[C@](C)(O)[C@@]3(C)CC[C@@H]12` belongs -29.9% [at 91.6 µM]; to `COc1ccc2c(c1OC)C(=O)O[C@H]2[C@@H]1c2cc3c(cc2CCN1C)OCO3`, -14.1%; to `NCCc1ccc(O)cc1`, -1.61%.
In the case of `C[C@H](N)C(=O)c1ccccc1`, the Potency result is “inactive”.
On to `[N-]=[N+]=CC(=O)OC[C@H](N)C(=O)O`, for which the “activity, negative = cell killing” value is -17.6%.
Still for that read-out and setting: to `C[C@H]1[C@@H]2Cc3ccc(O)cc3[C@@]1(C)CCN2C` belongs -9.02% [at 231 µM]; to `c1ccc2c(c1)sc1ccccc12`, -10.5%; to `NC(=O)CS(=O)C(c1ccccc1)c1ccccc1` (stereo not given), -11.3%.
Still for that read-out and setting: the result for `CC(C)c1cccc(C(C)C)c1O` reads -22.4%.
Regarding `Clc1cccc(SC2CCNCC2)n1`, the Potency is 35.5 µM (active).
As to `CCN[C@@H](C)Cc1ccccc1`, the “activity, negative = cell killing” value is -0.993% [at 108 µM].
Regarding `CCCCCCC(=O)CCCCCC/C=C/C[C@@H](O)[C@H](O)[C@@](N)(CO)C(=O)O`, the Potency result is “inactive”.
Turning to `Oc1ccc(Cl)cc1`, the “activity, negative = cell killing” value is -13%.
On the same count and under the same terms, the result for `COc1cc(CCN)cc(OC)c1OC` reads 3.29% [at 108 µM].
Same read-out and setting: to `CC(C)(C)c1ccc(O)cc1` belongs -11.7%.
Take `CC(Cc1ccccc1)NCCn1cnc2c1c(=O)n(C)c(=O)n2C` (stereo not given): the “activity, negative = cell killing” value was -15% [at 91.6 µM].
In the case of `C[C@]12CCC(=O)C=C1CC[C@@H]1[C@@H]2CC[C@@]2(C)[C@H]1CC[C@]2(C)O`, the “activity, negative = cell killing” value was -27.9%.
Regarding `CCc1cc2c(s1)-n1c(C)nnc1CN=C2c1ccccc1Cl`, the “activity, negative = cell killing” value is -25.3%.
On the same count and under the same terms, to `C=CCN1C[C@H](C)N([C@H](c2ccc(C(=O)N(CC)CC)cc2)c2cccc(OC)c2)C[C@H]1C` belongs -18.1%; to `Cc1ncsc1CCCl`, -9.62%.
Still for that read-out and setting: to `O=C(O)CCCc1ccc(N(CCCl)CCCl)cc1` belongs -15.8%; to `Nc1ccccc1C(=O)O`, -7.13%.
As for `CC(=O)NC1CCSC1=O` (stereo not given), the Potency result was “inactive”.
Consider `CN1CC[C@]23c4c5ccc(O)c4O[C@H]2[C@@H](O)C=C[C@H]3[C@H]1C5`, for which the “activity, negative = cell killing” value is -29.9% [at 91.6 µM].
Same read-out and setting: to `O=C1CN=C(c2ccccc2)c2cc([N+](=O)[O-])ccc2N1` belongs -19.2%.
With `CN=C1CN(O)C(c2ccccc2)=c2cc(Cl)ccc2=N1`, the Potency entry was “inactive”.
`NNc1ccccc1`: the “activity, negative = cell killing” value was -14.5%.
Still for that read-out and setting: to `CC(=O)OCC1=C(C(=O)O)N2C(=O)[C@@H](N)[C@H]2SC1` belongs -9.66% [at 21.2 µM].
Still for that read-out and setting: the result for `O=P1(N(CCCl)CCCl)NCCCO1` (stereo not given) reads -15.9%.
The same measure, in the same setting: the result for `CN1C(=O)COc2c(C(=O)NC3CN4CCC3CC4)cc(Cl)cc21` (stereo not given) reads -26.6%.
